The text below walks through data of publication PMC11062922 (Nature Chemical Biology, 2023).

Common to all, as to set-up: species or system human, MV4-11 + K-562 + COLO205 + SK-N-BE2 + OVCAR-8
One experiment concerns PRKX;PRKY. The following applies: read-out: apparent Kd, n = 1.
The next experiment concerns PAK4. The following applies: compound concentrations:0.3nM, 1nM, 3nM, 10nM, 30nM, 100nM, 300nM, by the legend:Standard error of the EC50 estimation as provided by the drc package.; for Kd: read-out: apparent Kd.
The test system of another experiment is PKN3. To be noted: compound concentrations:0.3nM, 1nM, 3nM, 10nM, 30nM, 100nM, 300nM, by the legend:Standard error of the EC50 estimation as provided by the drc package.; for Kd: read-out: apparent Kd.
A further experiment relates to EPHB6. To be noted: read-out: apparent Kd, n = 1.
For a further experiment, the system named is PRKDC. The following applies: read-out: apparent Kd, n = 1.
The next experiment has as its system TAOK1. The following applies: read-out: apparent Kd, n = 1.
A further experiment concerns MERTK. The following applies: read-out: apparent Kd, n = 1.
A further experiment has as its system ERN1. To be noted: read-out: apparent Kd, compound concentrations: 100 nM and 1000 nM (sheet 'Samples'), n = 1.
The test system of a further experiment is IRAK1. The following applies: read-out: apparent Kd, n = 1.
The next experiment relates to MAP2K5. The following applies: read-out: apparent Kd, compound concentrations: 100 nM and 1000 nM (sheet 'Samples'), n = 1.
For a further experiment, the system named is SYK. The following applies: read-out: apparent Kd, n = 1.
In the next experiment the test system is TBK1. The following applies: read-out: apparent Kd, n = 1.
The next experiment concerns AKT1. The following applies: read-out: apparent Kd, compound concentrations: 100 nM and 1000 nM (sheet 'Samples'), n = 1.
In the next experiment the test system is CSNK1G1. The following applies: read-out: apparent Kd; compound concentrations: 100 nM and 1000 nM (sheet 'Samples'), CATDS: 5.3431605837735603E-3; n = 1.
A further experiment relates to MAPK11. The following applies: read-out: apparent Kd, compound concentrations: 100 nM and 1000 nM (sheet 'Samples'), n = 1.
Another experiment relates to NQO1. The following applies: read-out: apparent Kd, compound concentrations: 100 nM and 1000 nM (sheet 'Samples'), n = 1.
The test system of another experiment is PIM1. To be noted: read-out: apparent Kd, n = 1.
A further experiment relates to PRKCI. The following applies: read-out: apparent Kd; compound concentrations: 100 nM and 1000 nM (sheet 'Samples'), CATDS: 3.8239218597995801E-3; n = 1.
Setting [1] is: compound concentrations:100 nM and 1000 nM (sheet 'Samples').
Where [2] appears, read: 1000nM,R2:0.97831665287894598,slope:1.2194506521172099,EC50 Standard Error.
Setting [3] is: 1000nM,R2:0.90981556238152395,slope:1.4029304179145099,EC50 Standard Error.
Setting [4] is: 1000nM,R2:0.96781137417830099,slope:0.58987671625518001,EC50 Standard Error.
[5] abbreviates: 1000nM,R2:0.99888452271644701,slope:1.2700915856501001,EC50 Standard Error.
[6] abbreviates: 1000nM,R2:0.98802455290270397,slope:1.1906156337481999,EC50 Standard Error.
Setting [7] is: 1000nM,R2:0.95736535454590599,slope:1.35169947345033,EC50 Standard Error.

SMILES strings stand for the structures. Like-named read-outs stand apart in the source and are kept apart here.
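Wherever EC50 is given: competition pulldown with Kinobeads ε in cell lysates, inhibitor preincubated 45 min at 4 °C, bound kinases quantified by LC–MS/MS against DMSO control.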
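Wherever Kd is given: competition pulldown with Kinobeads ε in cell lysates, inhibitor preincubated 45 min at 4 °C, bound kinases quantified by LC–MS/MS against DMSO control.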

With `CCn1c(-c2nonc2N)nc2c(C#CC(C)(C)O)nc(OCCNC)cc21.Cl` [GSK949675A], in the experiment with PRKX;PRKY (setting [1]), the potency estimated from few doses was 355 nM. Moreover, in the experiment with PAK4 (setting [2]), the EC50 (commonly the concentration needed to bring the measured effect to its halfway point) was 316 nM and the Kd was 218 nM. In the experiment on PKN3 (setting [3]), the EC50 was 89.8 nM and the Kd is 89.8 nM.

Regarding `CN1C[C@@H]2Cn3c(c(C4=C(c5cn(C)c6ccccc56)C(=O)NC4=O)c4ccccc43)C[C@H]2C1.Cl` [RO0320234-001], the potency estimated from few doses in the experiment on EPHB6 (setting [1]) is 1960 nM; in the experiment with PRKDC (setting [1]) it was 859 nM; in the experiment with TAOK1 (setting [1]) it was 1350 nM.

Turning to `Clc1cc(Cl)cc(Nc2ccnc(Nc3cc(Cl)cc(Cl)c3)n2)c1` [GSK175726A], the potency estimated from few doses is 1630 nM with EPHB6 (compound concentrations: 100 nM and 1000 nM (sheet 'Samples'), CATDS: 8.5475708332426303E-3); 607 nM in the experiment with PRKDC (compound concentrations: 100 nM and 1000 nM (sheet 'Samples'), CATDS: 1.07981791880609E-2).

For the molecule `NCCNS(=O)(=O)c1ccc(-c2ccnc3[nH]ccc23)cc1` [GSK977617A], the potency estimated from few doses in the experiment on MERTK (setting [1]) is 1440 nM.

Consider `COc1ccc(Nc2ncc(C#N)c(Nc3ccccc3C(N)=O)n2)cc1N1CCN(C)CC1.Cl` [GSK1558669A], for which the potency estimated from few doses in the experiment on ERN1 (CATDS: 5.84806980625629E-3) was 2140 nM; in the experiment on IRAK1 (compound concentrations: 100 nM and 1000 nM (sheet 'Samples'), CATDS: 7.7027436488320998E-3), 467 nM; in the experiment with MAP2K5 (CATDS: 8.5242635319968205E-3) it was 318 nM; with SYK (compound concentrations: 100 nM and 1000 nM (sheet 'Samples'), CATDS: 6.16985372159695E-3), 1440 nM; in the experiment with TBK1 (compound concentrations: 100 nM and 1000 nM (sheet 'Samples'), CATDS: 1.0324038658374401E-2), 172 nM.

Regarding `CCn1c(-c2nonc2N)nc2c(C#CC(C)(C)O)nc(OCCN)cc21.CCn1c(-c2nonc2N)nc2c(C#CC(C)(C)O)nc(OCCN)cc21.Cl.Cl` [GSK902056A], in the experiment on PAK4 (setting [4]), the EC50 is 5300 nM and the Kd was 4860 nM. In the experiment on PKN3 (setting [5]), the EC50 was 10.2 nM and the Kd is 10.2 nM.

Take `CNC(=O)c1ccccc1Nc1nc(Nc2ccc(N3CCOCC3)cc2)ncc1Cl.Cl` [GSK1576028A]: the potency estimated from few doses was 1020 nM in the experiment with IRAK1 (setting [1]) and 395 nM with TBK1 (setting [1]).

With `CCn1c(-c2nonc2N)nc2c(-c3ccccc3)ncc(OCCCN)c21.CCn1c(-c2nonc2N)nc2c(-c3ccccc3)ncc(OCCCN)c21.O=C(O)C(F)(F)F.O=C(O)C(F)(F)F` [GSK260205A], the potency estimated from few doses with AKT1 (CATDS: 6.9127027959846404E-2) was 157 nM.

Turning to `Cn1ncc2c(N)ncnc21` [SKF-18267], the potency estimated from few doses with AKT1 (CATDS: 4.8125130234568303E-3) is 879 nM; in the experiment on CSNK1G1 it was 716 nM; in the experiment with EPHB6 (compound concentrations: 100 nM and 1000 nM (sheet 'Samples'), CATDS: 4.7916385769682596E-3), 887 nM; in the experiment on ERN1 (CATDS: 4.2148373609633104E-3), 1180 nM; in the experiment on IRAK1 (compound concentrations: 100 nM and 1000 nM (sheet 'Samples'), CATDS: 3.5689080514204499E-3), 1830 nM; with MAP2K5 (CATDS: 4.1093022417344298E-3), 1250 nM. In addition, the potency estimated from few doses was 1040 nM with MAPK11 (CATDS: 4.4454363185357799E-3); 294 nM in the experiment with MERTK (compound concentrations: 100 nM and 1000 nM (sheet 'Samples'), CATDS: 9.2588510560485896E-3); 1800 nM with NQO1 (CATDS: 3.59016343581718E-3); 412 nM in the experiment with PIM1 (compound concentrations: 100 nM and 1000 nM (sheet 'Samples'), CATDS: 7.3887725324269602E-3); 1500 nM in the experiment with PRKCI; 547 nM in the experiment on PRKDC (compound concentrations: 100 nM and 1000 nM (sheet 'Samples'), CATDS: 6.2124168993476997E-3). The potency estimated from few doses in the experiment with SYK (compound concentrations: 100 nM and 1000 nM (sheet 'Samples'), CATDS: 5.7016392995471003E-3) is 635 nM; in the experiment on TAOK1 (compound concentrations: 100 nM and 1000 nM (sheet 'Samples'), CATDS: 4.9523162341794302E-3) it was 830 nM; in the experiment with TBK1 (compound concentrations: 100 nM and 1000 nM (sheet 'Samples'), CATDS: 5.0307170658674197E-3), 804 nM.

In the case of `Fc1ccc(-c2c(-c3ccncc3)[nH]c3cccnc23)cc1` [RO1153853-000], in the experiment with MAPK11 (CATDS: 6.1294477906433602E-2), the potency estimated from few doses is 838 nM.

Take `O=C1NC(=O)C(N2CCc3ccccc32)=C1c1ccccc1Cl` [SB-373598]: the potency estimated from few doses in the experiment on EPHB6 (setting [1]) was 615 nM; in the experiment on MERTK (setting [1]), 1850 nM; with PIM1 (setting [1]) it was 923 nM; in the experiment with PRKDC (setting [1]), 1200 nM.

As to `Cc1cccc(Nc2nc(N[C@H]3CCCC[C@H]3N)ncc2C(N)=O)c1.Cl` [GSK986310C], in the experiment with SYK (setting [1]), the potency estimated from few doses was 79.7 nM. Further, in the experiment on PAK4 (setting [6]), the EC50 is 135 nM and the Kd is 65.9 nM.

On to `Cl.NCc1ccc(-c2nc(-c3ccc(Cl)c(O)c3)c(-c3ccncc3)[nH]2)cc1` [SB-476429-A], for which, in the experiment on PKN3 (setting [7]), the EC50 is 38.4 nM and the Kd is 38.4 nM.

Take `CCOC(=O)N1CCC(n2cnc(-c3ccc(F)cc3)c2-c2ccnc(N)n2)CC1` [SB-219952]: the potency estimated from few doses with ERN1 (CATDS: 7.4915709296516997E-3) was 2200 nM; in the experiment with MERTK (compound concentrations: 100 nM and 1000 nM (sheet 'Samples'), CATDS: 8.4469178777721397E-3), 1410 nM.

Consider `O=C1N=C(NCCc2ccc(Cl)cc2)S/C1=C\c1ccc2ncccc2c1` [RO4498479-000], for which the potency estimated from few doses in the experiment with EPHB6 (compound concentrations: 100 nM and 1000 nM (sheet 'Samples'), CATDS: 6.9765900844718596E-3) is 1660 nM; in the experiment with PIM1 (compound concentrations: 100 nM and 1000 nM (sheet 'Samples'), CATDS: 9.1477666322176705E-3), 691 nM.

In the case of `CN(c1ccc(NC(=O)Nc2cccc(Cl)c2)cc1)c1ccnc(N)n1.Cl` [GW830707A], the potency estimated from few doses in the experiment with PRKX;PRKY (compound concentrations: 100 nM and 1000 nM (sheet 'Samples'), CATDS: 1.5379195282256401E-2) is 134 nM.

For `COc1cccc2c(-c3ccncc3)c(-c3ccc(F)cc3)nn12` [GW468513X], in the experiment on MAPK11 (CATDS: 3.7828559303077401E-2), the potency estimated from few doses was 1640 nM.

Regarding `CN(C)CC(O)COc1ccc(Nc2nccc(-c3cnn4nc(N5CCOCC5)ccc34)n2)cc1` (stereo not drawn) [GW767488X], the potency estimated from few doses in the experiment with IRAK1 (setting [1]) is 80 nM.

As for `c1cnn2ncc(-c3ccnc(Nc4ccc5c(c4)OCCO5)n3)c2c1` [GW806290X], the potency estimated from few doses in the experiment on AKT1 (CATDS: 2.02119935433384E-2) was 1930 nM; in the experiment on NQO1 (CATDS: 2.4144843754049801E-2), 1040 nM.
